Measured values as given in PubChem BioAssay (NCATS).
Records with an inconclusive call do not appear. Calls of active or inactive are those of the source. Calls come from the whole dose curve; as a rule, active = well fitted curve in the direction sought with a large enough effect; inconclusive = small, poorly fitted or top-dose-only effect, or another doubt; inactive = no such curve, though single readings can be large; an effect the other way counts as inactive or inconclusive.

Columns and labels:
[1] = Cell Viability - H-4-II-E (AID 543);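 note: cells exposed to compound for 40 hours; % is set by controls: 0 for no effect and ±100 for the full control effect; nearly all actives have a fitted effect of over 35% in size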
Method in brief: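 AC50 from Hill-modelled qHTS concentration-response curves. H-4-II-E rat hepatoma cells in complete medium, 40 hr exposure at 37 °C, viability by CellTiter-Glo ATP luminescence.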

[2] = Cell Viability - SH-SY5Y (AID 544); details: SH-SY5Y neuroblastoma cell viability; viability change, negative = cytotoxic: at 92.2 µM (top of the series);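 note: cells exposed to compound for 40 hours; nearly all actives have a fitted effect of over 55% in size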
Method in brief: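 Quantitative HTS in SH-SY5Y neuroblastoma cells, 40 hr treatment at 37 °C, ATP content by luciferase luminescence; AC50 from Hill fits.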

[3] = Cell Viability - Renal Proximal Tubule (AID 545);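 note: cells exposed to compound for 40 hours; nearly all actives have a fitted effect of over 40% in size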
Method in brief: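 Cytotoxicity is scored as a concentration-dependent drop in cellular ATP in primary rat renal proximal tubule cells exposed for 40 hr. AC50 derives from Hill modelling.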

[4] = Cellular Toxicity (caspase-3) HepG2 (AID 654);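 note: cells exposed to compound for 16 hours before reading; 0% = DMSO alone and 100% = caspase signal from 100 µM tamoxifen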
Method in brief: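 Concentration-response AC50 values reflect caspase-3/7 induction in HepG2 cells after 16 hours of compound exposure, quantified by luminescence from liberated aminoluciferin and referenced to 100 uM tamoxifen as full stimulation.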

[5] = Cellular Toxicity (caspase-3) Jurkat (AID 655); details: Jurkat caspase-3 activation, luminescence; caspase-3 activation: at 92.2 µM (top of the series), DMSO = 0%, tamoxifen = 100%;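 note: cells exposed to compound for 16 h at 37 °C before reading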
Method in brief: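 Caspase 3/7 activation is scored as increased luminescence in Jurkat cells cultured with compound for 16 hours in complete medium. AC50 values come from Hill fits of qHTS concentration-response data normalized to DMSO and 100 uM tamoxifen controls.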

[6] = Cellular Toxicity (caspase-3) HUV-EC-C (AID 656)
Method in brief: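 Read-out: luminescence proportional to caspase 3/7 activity, measured 20 min after adding Caspase-Glo 3/7 reagent. Cells (HUV-EC-C) had received compound for 16 hr at 37°C. Increases relative to DMSO and 100 uM tamoxifen gave concentration-response AC50 values.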

[7] = Cellular Toxicity (caspase-3) SHSY5Y (AID 657)
Method in brief: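 Cells plated and incubated 5 h at 37 °C, dosed over a concentration range, incubated 16 h, then given Caspase-Glo 3/7 reagent for 1 h at room temperature before luminescence reading. Staurosporine (10 uM) defined full stimulation.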

[8] = Cellular Toxicity (caspase-3) BJ (AID 658);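 note: 0% = DMSO basal and 100% = 10 µM staurosporine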
Method in brief: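 Caspase-Glo 3/7 luminescence, read 1 hr after reagent at room temperature, in normal BJ fibroblasts exposed 16 hours at 37 °C. AC50 values from Hill-equation concentration-response, scaled between DMSO basal and 10 uM staurosporine as 100%.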

[9] = Cellular Toxicity (caspase-3) Mesangial (AID 660); details: mesangial cells, normalized: DMSO 0%, 100 µM tamoxifen 100%; at 91.7 µM (top of the series);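 note: cells exposed to compound for 16 h before the caspase read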
Method in brief: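 AC50 values come from Hill-equation fits of caspase 3/7 activation, measured as Caspase-Glo luminescence in human glomerular mesangial cells exposed to compound for 16 h at 37 °C; 100% set by 100 uM tamoxifen.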

[10] = Cellular Toxicity (caspase-3) SK-N-SH (AID 661);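 note: 0% = DMSO basal and 100% = 10 µM staurosporine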
Method in brief: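 Apoptosis readout in SK-N-SH neuroblastoma: Caspase-Glo 3/7 luminescence following 16 hr treatment in complete culture medium. Normalization used DMSO and 10 uM staurosporine controls.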

[11] = Cellular Toxicity (caspase-3) H-4-II-E (AID 663); details: H-4-II-E rat hepatoma, scaled: DMSO 0%, 100 µM tamoxifen 100%; at 92.2 µM (top of the series);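 note: cells exposed to compound for 16 hr before readout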
Method in brief: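 Caspase 3/7 activation measured by luminescent aminoluciferin substrate cleavage after 16 hr compound treatment of H-4-II-E cells in complete medium. Increase normalized between DMSO (basal) and 100 uM tamoxifen (100%); Hill-equation AC50 from concentration-response.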

[12] = Cellular Toxicity (caspase-3) Hek293 (AID 664); details: HEK293 caspase-3 activation, DMSO = 0%, 100 µM tamoxifen = 100%; at 92.2 µM (top of the series);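 note: cells exposed to compound for 16 h at 37 °C before readout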
Method in brief: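 Apoptosis readout: Caspase-Glo 3/7 signal in human HEK293 cells following 16-hour compound incubation. Responses scaled between DMSO baseline and 100 uM tamoxifen.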

[13] = Cellular Toxicity (caspase-3) N2a (AID 665);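 note: compound exposure lasted 16 h at 37 °C before readout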
Method in brief: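 Concentration-response qHTS: compound-induced caspase-3/7 luminescence in N2a cells (16 h, 37 °C), relative to DMSO and 10 uM staurosporine controls; AC50 obtained using the standard Hill equation.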

[14] = Cellular Toxicity (caspase-3) NIH 3T3 (AID 666);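 note: 0% = DMSO basal and 100% = 100 µM tamoxifen stimulation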
Method in brief: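 Activity: caspase-3/7 induction, NIH 3T3 cells, 16 hr treatment at 37°C, luminescent Caspase-Glo detection; AC50 via Hill equation.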

[15] = Cellular Toxicity (caspase-3) Renal Proximal Tubule (AID 667); details: Potency: caspase-3 activation;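 note: cells exposed to compound for 16 hours at 37 °C before detection; 0% = DMSO basal and 100% = 10 µM staurosporine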
Method in brief: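 In qHTS format, rat primary proximal tubule cells seeded at 1000 per well are exposed to compounds for 16 hours at 37 °C. An increase in Caspase-Glo 3/7 luminescence indicates caspase activation.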

[16] = target: Cytochrome P450 3A4 (Homo sapiens) (UniProt P08684); assay: qHTS Assay for Inhibitors and Substrates of Cytochrome P450 3A4 (AID 884); note: % is set by controls: 0 for no effect and ±100 for the full control effect; nearly all actives have a fitted effect of over 50% in size
Method in brief: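 Luminescent readout of luciferin produced by CYP3A4 (20 nM) dealkylation of Luciferin-PPXE, 25 uM (its KM). NADPH-driven reaction ran 60 min at RT after 10 min compound preincubation; data scaled to 57 uM ketoconazole as 100% inhibition.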

[17] = Cell Viability - LYMP2-001 (AID 921);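 note: cells exposed to compound for 24 h at 37 °C; 0% = DMSO only and full inhibition = tetraoctylammonium bromide control wells; nearly all actives have a fitted effect of over 70% in size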
Method in brief: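 qHTS, 1536-well; lymphoblastoid cells, 24 hr compound, 37 C; ATP by CellTiter-Glo, 30 min RT; luminescence; Hill-fit AC50.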

[18] = Cellular Toxicity (caspase-3) MRC-5 (AID 659);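 note: 0% = DMSO basal and 100% = 10 µM staurosporine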
Method in brief: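 Luminescent Caspase-Glo 3/7 read-out (1 h, room temperature) after a 16 h, 37 °C compound exposure of MRC-5 lung fibroblasts at 1500 cells/well. Concentration-response AC50 from Hill equation; 0% DMSO, 100% 10 uM staurosporine.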

[19] = Cell Viability - Mesenchymal (AID 546);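 note: cells exposed to compound for 40 hours before reading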
Method in brief: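 CellTiter-Glo luminescence (intracellular ATP, 20 min room temperature) after 40 hr compound exposure at 37 °C of 1000 glomerulus-derived human kidney mesenchymal cells/well; AC50 values obtained by fitting qHTS concentration-response data to the Hill equation.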

Chain of Cytochrome P450 3A4 (Homo sapiens) (P08684 whole entry, looked up): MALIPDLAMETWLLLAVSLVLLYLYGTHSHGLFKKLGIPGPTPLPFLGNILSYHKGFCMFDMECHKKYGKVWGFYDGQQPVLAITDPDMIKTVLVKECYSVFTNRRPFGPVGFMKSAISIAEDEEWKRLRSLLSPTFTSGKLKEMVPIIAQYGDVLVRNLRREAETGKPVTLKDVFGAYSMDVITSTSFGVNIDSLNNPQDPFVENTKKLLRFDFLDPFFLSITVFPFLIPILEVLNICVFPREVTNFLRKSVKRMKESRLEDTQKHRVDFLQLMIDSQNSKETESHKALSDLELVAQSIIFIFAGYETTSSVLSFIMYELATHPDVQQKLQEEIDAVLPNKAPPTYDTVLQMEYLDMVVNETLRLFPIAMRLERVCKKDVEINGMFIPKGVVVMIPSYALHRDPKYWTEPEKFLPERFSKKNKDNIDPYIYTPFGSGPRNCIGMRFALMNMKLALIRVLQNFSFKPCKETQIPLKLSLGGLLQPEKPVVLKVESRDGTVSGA

CCCCCO
inactive: Potency [1] | Potency [2] | Potency [3] | Potency [4] | caspase-3 activation [5] -0.274% | outcome [6] | outcome [7] | outcome [8] | caspase-3 activation [9] 1.64% | outcome [10] | caspase-3 activation [11] -0.271% | caspase-3 activation [12] -0.0419% | outcome [13] | outcome [14] | Potency [15] | Potency [16] | Potency [17]

CC(=O)c1cc(C)oc1C
inactive: Potency [1] | Potency [2] | Potency [3] | Potency [4] | caspase-3 activation [5] 0.691% | outcome [6] | outcome [7] | outcome [8] | outcome [18] | caspase-3 activation [9] 0.543% | outcome [10] | caspase-3 activation [11] -0.25% | caspase-3 activation [12] 0.799% | outcome [13] | outcome [14] | Potency [15] | Potency [16] | Potency [17]

CCCCC(CC)CO (centres undefined)
inactive: Potency [1] | Potency [3] | Potency [19] | Potency [4] | caspase-3 activation [5] 0.69% | outcome [6] | outcome [7] | outcome [8] | outcome [18] | caspase-3 activation [9] -0.254% | outcome [10] | caspase-3 activation [11] 1.2% | caspase-3 activation [12] 1.6% | outcome [13] | outcome [14] | Potency [15] | Potency [16] | Potency [17]

CCCCN(CCO)CCCC
inactive: Potency [1] | Potency [2] | Potency [3] | Potency [4] | caspase-3 activation [5] -0.474% | outcome [6] | outcome [7] | outcome [8] | outcome [18] | caspase-3 activation [9] 0.749% | caspase-3 activation [11] -0.761% | caspase-3 activation [12] -0.886% | outcome [13] | outcome [14] | Potency [15] | Potency [16] | Potency [17]

Cc1ccccc1C(N)=O
inactive: Potency [1] | Potency [2] | Potency [3] | Potency [4] | caspase-3 activation [5] 1.13% | outcome [6] | outcome [7] | outcome [8] | outcome [18] | caspase-3 activation [9] 2.19% | outcome [10] | caspase-3 activation [11] 1.38% | caspase-3 activation [12] 3.64% | outcome [13] | outcome [14] | Potency [15] | Potency [16] | Potency [17]

COc1ccc(N)c(C)c1
inactive: Potency [1] | Potency [2] | Potency [3] | Potency [19] | Potency [4] | outcome [6] | outcome [7] | outcome [18] | caspase-3 activation [9] 2.2% | outcome [10] | caspase-3 activation [11] 0.764% | caspase-3 activation [12] -0.876% | outcome [13] | outcome [14] | Potency [15] | Potency [16] | Potency [17]

CCOCCO
inactive: Potency [1] | Potency [2] | Potency [3] | Potency [4] | caspase-3 activation [5] 0.459% | outcome [6] | outcome [7] | outcome [8] | outcome [18] | outcome [10] | caspase-3 activation [11] -0.494% | caspase-3 activation [12] -0.913% | outcome [13] | outcome [14] | Potency [15] | Potency [16]

CCCCCNCCCCC
inactive: Potency [1] | Potency [2] | Potency [3] | Potency [4] | caspase-3 activation [5] -1.44% | outcome [6] | outcome [7] | outcome [8] | outcome [18] | caspase-3 activation [9] 0.424% | outcome [10] | caspase-3 activation [11] 0.00908% | caspase-3 activation [12] 1.85% | outcome [13] | outcome [14] | Potency [15] | Potency [16] | Potency [17]
